Source: PubChem BioAssay
Rows were chosen to be rich in hits. Some 2.2% of all compounds tested hit in one or more screens of this group.
Ba/F3 V617F tox = loss of viability in JAK2V617F-driven Ba/F3 cells | Ba/F3 EpoR-JAK2V617F viability, ATP luminescence | inhibition, % at 5.6 µM | actives 1.1% (n = 220,000);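 active = inhibition above the campaign mean plus 3 SD over all tested compounds, cut at about 24% in these data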;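 note: cytokine-independent growth of Ba/F3 cells driven by EpoR plus mutant JAK2; 0% = DMSO-treated cells and 100% = JAK inhibitor I control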
IEC-6 tox = counter-screen for KLF5 inhibitors: cytotoxicity in IEC-6 cells | AID 1825 | IEC-6 cytotoxicity, luminescence viability | inhibition, % at 5 µM | actives 0.78% (n = 290,000); in the data active = inhibition above about 22%;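 note: 0% = plate median of test compound wells and 100% = cytotoxic reference compound wells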
APP 5UTR inh = APP translation inhibition | SH-SY5Y APP 5'UTR-luciferase reporter, luminescence | actives 0.82% (n = 190,000) | inhibition, % at 2 µM;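 active = inhibition above a set limit, derived from the sample mean plus 3 SD, cut at about 45% in these data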
KLF5 inhibitor = suppresses KLF5 promoter-driven expression | DLD-1 KLF5 promoter-luciferase reporter, luminescence | actives 0.23% (n = 290,000) | inhibition, % at 5 µM | AID 1700;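 active = inhibition above a per-plate limit of that plate's mean compound inhibition plus 3 SD, cut at about 60% in these data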;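 note: 0% = DMSO wells and 100% = LY294002 at 200 µM; higher means less KLF5 promoter-driven luciferase light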
aSyn UTR inh = 5' untranslated region of α-synuclein, MLPCN primary screen; AID 1813; inhibition, % (tested at 7.5 µM); alpha-synuclein 5'UTR reporter, inhibitor activity; actives 0.82% (n = 300,000); in the data active = inhibition above about 60%;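 note: H4 neuroglioblastoma cells stably carrying SNCA 5'UTR luciferase fusion; 0% = DMSO wells and 100% = positive control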
BaF3 tox = parental Ba/F3 viability inhibition as JAK2V617F counter-screen; CellTiter-Glo ATP luminescence; inhibition, % at 5.6 µM; actives 1.1% (n = 220,000);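 active = inhibition above a per-campaign cutoff, the mean inhibition of all tested compounds plus 3 SD, cut at about 27% in these data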;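 note: 0% = DMSO wells and 100% = JAK Inhibitor I control wells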
* = called active by the depositor; ! = a repeat was not active.

Results for O=C(COc1ccc2ccc(=O)oc2c1)N1CCC(C(=O)O)(c2ccccc2)CC1 ?
IEC-6 tox: 0; KLF5 inhibitor: 3; aSyn UTR inh: -11

What do the screens show for `CN(C(=O)CNC(=O)OCc1ccccc1)c1ccc(Br)cc1C(=O)c1ccccc1Cl`?
Ba/F3 V617F tox: 10; IEC-6 tox: 3; APP 5UTR inh: 80*; KLF5 inhibitor: 7; aSyn UTR inh: 17; BaF3 tox: 15

What do the screens show for `FC(F)(F)Oc1ccc(NC2=NCCCS2)cc1`?
IEC-6 tox: 3; KLF5 inhibitor: -37; aSyn UTR inh: -50

How did O=c1[nH]c(=O)n(-c2ccc(F)cc2)c(O)c1C=Nc1ccccc1N1CCCC1 do in these assays?
Ba/F3 V617F tox: 5; IEC-6 tox: -2; APP 5UTR inh: -2; KLF5 inhibitor: 1; aSyn UTR inh: -1; BaF3 tox: 38*

Results for Cn1cccc1CN1CCN(C(=O)COc2ccccc2)CC1 ?
Ba/F3 V617F tox: -4; IEC-6 tox: -6; APP 5UTR inh: -12; KLF5 inhibitor: -14; aSyn UTR inh: -10; BaF3 tox: 1

What do the screens show for `O=C1NC(=S)NC(=O)C1=Cc1ccc(Br)s1`?
IEC-6 tox: -6; KLF5 inhibitor: -30; aSyn UTR inh: -27

What do the screens show for `Cn1ncnc2c(=O)n(C)c(=O)nc1-2`?
aSyn UTR inh: 98*

Results for O=[N+]([O-])c1cc(Cl)c(O)c(-[n+]2c(-c3ccccc3)cc(-c3ccccc3)cc2-c2ccccc2)c1 ?
IEC-6 tox: -8; KLF5 inhibitor: -12; aSyn UTR inh: -8

Results for COc1ccc(C(CNC(=O)c2ccc3c(c2)CCC3)N(C)C)cc1 (stereo not given) ?
IEC-6 tox: 3; KLF5 inhibitor: 5; aSyn UTR inh: -8

What do the screens show for `CCN1C[C@]2(C)CC[C@H](OC)[C@]34C2[C@H](OC(C)=O)[C@@]2(OCO[C@@]25C[C@H](OC)[C@H]2C[C@]3(O)C5[C@H]2OC)[C@@H]14`?
IEC-6 tox: -4; KLF5 inhibitor: -18; aSyn UTR inh: 2

Results for CC1=CC(=C2C(=O)NC(=S)NC2=O)C=C(C(F)(F)F)N1Cc1ccccc1 ?
Ba/F3 V617F tox: 5; IEC-6 tox: 9; APP 5UTR inh: 90*; KLF5 inhibitor: 25; aSyn UTR inh: 113*; BaF3 tox: 14

Results for Cn1nc(-c2ccc(OCC(=O)N3CCN(Cc4ccccc4)CC3)cc2)c2ccccc2c1=O ?
Ba/F3 V617F tox: 1; IEC-6 tox: 5; APP 5UTR inh: -17; KLF5 inhibitor: -46; aSyn UTR inh: 1; BaF3 tox: 39*!

What do the screens show for `Cc1ccc(-c2cc(-c3ccccc3)cc(-c3ccccc3)[n+]2-c2ccccc2)cc1`?
aSyn UTR inh: 85*

What do the screens show for `C=CCn1c(O)c(C(C)=NCc2cccnc2)c(=O)[nH]c1=O`?
Ba/F3 V617F tox: -3; IEC-6 tox: 2; APP 5UTR inh: 7; KLF5 inhibitor: -14; aSyn UTR inh: -1; BaF3 tox: 5

Results for CC[C@H]1CN2CC[C@@]3(C(=O)Nc4ccccc43)[C@@H]2C[C@@H]1/C(=C\OC)C(=O)OC ?
aSyn UTR inh: 18

Results for Cc1nc2cc(-c3ccc(Cl)cc3)nn2c(C)c1CCC(=O)N1CCC2(CC1)OCCO2 ?
Ba/F3 V617F tox: 0; IEC-6 tox: 0; APP 5UTR inh: 50*; KLF5 inhibitor: -21; BaF3 tox: 4

What do the screens show for `CCCCn1c(C)c(C(=O)OCC)c2c(CN3CCCC3)c(O)ccc21`?
IEC-6 tox: 8; KLF5 inhibitor: -21; aSyn UTR inh: -5

What do the screens show for `O=C(COc1ccc(Br)cc1)N1CCN(Cc2ccc3c(c2)OCO3)CC1`?
IEC-6 tox: 6; KLF5 inhibitor: 6; aSyn UTR inh: 13

What do the screens show for `FC(F)(F)c1ccccc1CCN1CCNCC1`?
IEC-6 tox: 9; KLF5 inhibitor: -2; aSyn UTR inh: -5

Results for Cc1ccc(NP(=O)(Oc2ccccc2F)Oc2ccccc2F)cc1 ?
Ba/F3 V617F tox: -2; IEC-6 tox: -7; APP 5UTR inh: 0; KLF5 inhibitor: -12; aSyn UTR inh: 9; BaF3 tox: 66*

Results for CN(C)c1ccc(-[n+]2c(-c3ccccc3)cc(-c3ccccc3)cc2-c2ccccc2)cc1 ?
Ba/F3 V617F tox: 101*; IEC-6 tox: 71*; APP 5UTR inh: 45; KLF5 inhibitor: 60; aSyn UTR inh: 84*; BaF3 tox: 94*

What do the screens show for `Cc1ccc(-c2cc(-c3ccc(C)cc3)[n+](-c3ccccc3)c(-c3ccc(C)cc3)c2)cc1`?
aSyn UTR inh: 76*

Results for COc1ccc2c(C)c(CCC(=O)N3C[C@H]4C[C@@H](C3)c3cccc(=O)n3C4)c(=O)oc2c1 ?
IEC-6 tox: 6; KLF5 inhibitor: 5; aSyn UTR inh: 8

What do the screens show for `Cc1ccc(-c2cc(-c3ccc(C)cc3)[n+](-c3ccc(C(=O)[O-])cc3)c(-c3ccc(C)cc3)c2)cc1`?
aSyn UTR inh: 83*

Results for C[n+]1c(-c2ccccc2)cc(-c2ccc(Cl)cc2)cc1-c1ccccc1 ?
Ba/F3 V617F tox: 46*; IEC-6 tox: 8; APP 5UTR inh: -6; KLF5 inhibitor: -2; aSyn UTR inh: 0; BaF3 tox: 30*

Results for CC(=O)O[C@@H]1/C=C/[C@](C)(O)C[C@@H](C)C/C=C/[C@H]2[C@@H]3O[C@]3(C)[C@@H](C)[C@H]3[C@H](Cc4ccccc4)NC(=O)[C@@]312 ?
aSyn UTR inh: 114*

What do the screens show for `Cc1ccnc(-n2c(C)nc3ccccc3c2=O)c1`?
Ba/F3 V617F tox: 2; IEC-6 tox: 8; APP 5UTR inh: -35; KLF5 inhibitor: -37; aSyn UTR inh: -16; BaF3 tox: 7

Results for CC1=CC(=C2C(=O)NC(=S)NC2=O)C=C(C(F)(F)F)N1CCc1ccccc1 ?
Ba/F3 V617F tox: -1; IEC-6 tox: -4; APP 5UTR inh: 92*; KLF5 inhibitor: -36; aSyn UTR inh: 1; BaF3 tox: 8

What do the screens show for `Cc1ccccc1-n1c(/C=C/c2ccccn2)nc2ccccc2c1=O`?
Ba/F3 V617F tox: 2; IEC-6 tox: -2; KLF5 inhibitor: -16; aSyn UTR inh: -9; BaF3 tox: -4

Results for CCN(CC)C1=NC(=[N+](CC)CC)c2ccccc21 ?
Ba/F3 V617F tox: 80*; IEC-6 tox: -1; APP 5UTR inh: 1; KLF5 inhibitor: 9; aSyn UTR inh: -21; BaF3 tox: 66*

Results for Cc1ccc(NC(=O)[C@@H](NC(=O)N2C[C@H]3C[C@@H](C2)c2cccc(=O)n2C3)C(C)C)cc1 ?
IEC-6 tox: 0; KLF5 inhibitor: -4; aSyn UTR inh: -5
